Source: PubChem (National Center for Advancing Translational Sciences (NCATS))
p53null 39C kill = selectivity test: cytotoxicity in p53 null cells, nonpermissive temperature; H1299 p53-null (neo) cells, 39C, ATPlite viability, 24 h; Potency, µM (series often up to 46.1 µM), usual class: cytotoxic; 0.97% of 55,000 active; AID 904; note: nearly all actives have a fitted effect of over 50% in size
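H1299 lung cancer cells, p53-null (H1299-neo) or expressing p53 A138V (H1299-p53A138V), were plated overnight at 37C, then exposed to compounds at up to 46 uM for 24 hr at 39C. Viability was read by ATP-based luminescence.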
pS6 MEF inh = reduces mTORC1 signaling in Tsc2 and p53 null MEF cells; Potency, µM (series often up to 38.3 µM), most hits filed as inhibitors; 0.78% of 44,000 active; AID 493208; Tsc2-/- p53-/- MEF, phospho-rpS6 immunofluorescence/PI, 24 h; note: nearly all actives have a fitted effect of over 50% in size
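Tsc2-/-, p53-/- mouse embryonic fibroblasts (empty-vector line) exposed to compound 24 hrs at 37 C, fixed, immunostained for phospho-rpS6 and counterstained with propidium iodide. Acumen laser scanning gives % positive cells from Alexa 488/PI ratio, thresholded using 7.5 nM rapamycin; PI count gives viability.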
p53null 32C tox = kills p53 null cells at the permissive temperature. H1299-neo p53 null cells, ATP luminescence, 24 h, 32C. Potency, µM (titrated, usually from 46.1 µM), usual class: cytotoxic. 0.62% of 55,000 active; note: nearly all actives have a fitted effect of over 55% in size
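Luminescent ATP readout gave cell viability of p53-null H1299-neo cells after a 24 h compound exposure at the permissive 32C. Titrations ran up to 46 uM, and AC50s were fitted with the standard Hill equation.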
S16 viability = toxic to S16 Pmp22-F2sN Schwann cells. 0.48% of 43,000 active. AID 1508642. Potency, µM (series often up to 57.5 µM), most hits filed as cytotoxic. S16 Pmp22-F2sN Schwann cells viability, CellTiter-Glo, 24 h; note: nearly all actives have a fitted effect of over 65% in size
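Rat S16 Schwann reporter line, 24 h treatment with library compounds delivered at 23 nL per well. Cell viability by CellTiter-Glo luminescence.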
PMP22 txn = modulators of PMP22 gene transcription in S16 Schwann cells. S16 Pmp22-F2sN Schwann cells (luciferase reporters placed in the Pmp22 gene), FLuc/NLuc coincidence luminescence, 24 h. Potency, µM (series often up to 57.5 µM), most hits filed as inhibitors. 2% of 43,000 active. AID 1508649; active = clear falling dose curves in both reporters; inconclusive = both reporters move, but less clearly or upward; inactive = either reporter flat; the % is the NLuc reporter signal
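qHTS, 1536-well. Cells seeded, compounds added by pin tool, 24 h 37C. Nano-Glo reagent 1 (lysis/FLuc), 10 min RT, read; Stop&Glo, 10 min RT, read NLuc.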
NLuc sat counter = counter-screen for PMP22 expression modulators: NanoLuc inhibition, saturating substrate. 4% of 690 active. Potency, µM (highest dose often 57.5 µM), actives largely listed as inhibitors. Secreted NLuc enzyme (filtered S16 cell medium), Nano-Glo luminescence. shares compounds with PMP22 txn
NLuc Km counter = counter-screen for PMP22 expression modulators: NanoLuc inhibition at Km. shares compounds with PMP22 txn. secreted NLuc enzyme, coelenterazine luminescence, Km conditions. Potency, µM (top dose mostly 57.5 µM), most hits filed as inhibitors. 5% of 690 active. AID 1508639
FLuc ctr PMP22 = firefly luciferase enzyme inhibition artifact for PMP22 screen; shares compounds with PMP22 txn; purified P. pyralis FLuc, luminescence, 10 min; Potency, µM (highest dose often 57.5 µM), hits mostly inhibitors; 690 tested, under 10 active; AID 1508640
Target sequence (P08659 whole entry, looked up): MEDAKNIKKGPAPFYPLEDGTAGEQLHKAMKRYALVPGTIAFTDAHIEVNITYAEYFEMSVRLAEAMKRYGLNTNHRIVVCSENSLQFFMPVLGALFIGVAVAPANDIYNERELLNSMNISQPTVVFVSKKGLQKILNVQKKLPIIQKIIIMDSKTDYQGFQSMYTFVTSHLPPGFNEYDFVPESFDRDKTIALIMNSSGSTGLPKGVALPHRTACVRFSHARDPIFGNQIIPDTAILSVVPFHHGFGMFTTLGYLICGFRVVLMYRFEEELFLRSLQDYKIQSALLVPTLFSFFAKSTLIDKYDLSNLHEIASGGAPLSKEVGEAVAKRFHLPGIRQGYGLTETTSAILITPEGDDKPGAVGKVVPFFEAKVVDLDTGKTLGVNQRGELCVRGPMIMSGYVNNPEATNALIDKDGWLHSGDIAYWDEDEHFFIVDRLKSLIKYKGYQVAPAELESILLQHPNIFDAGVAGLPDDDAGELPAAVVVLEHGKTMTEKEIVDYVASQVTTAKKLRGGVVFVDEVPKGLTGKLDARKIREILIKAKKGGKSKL
S16 F2sN tox cnf = S16 Schwann cell cytotoxicity, confirmatory; shares compounds with PMP22 txn; S16 Schwann cells viability, CellTiter-Glo ATP luminescence, 24 h; Potency, µM (doses to about 57.5 µM), usual class: cytotoxic; 7% of 690 active; AID 1508641
PMP22 txn cnf = confirmation of modulators of PMP22 gene transcription in S16 cells. shares compounds with PMP22 txn. S16 Schwann cells Pmp22-F2sN, dual luciferase, 24 h. Potency, µM (highest dose often 57.5 µM), usual class: inhibitors. 22% of 690 active. AID 1508646; active = clear falling dose curves in both reporters; inconclusive = both reporters move, but less clearly or upward; inactive = either reporter flat; the % is the FLuc reporter signal
PMP22 HiBiT cnf = rat PMP22 protein level modulation, confirmatory; S16 Schwann cells Pmp22-HiBiT, luminescence, 48 h; 95 tested, under 10 active; Potency, µM (doses to about 27.9 µM), actives largely listed as inhibitors; shares compounds with PMP22 txn
Target sequence (P25094 whole entry, looked up): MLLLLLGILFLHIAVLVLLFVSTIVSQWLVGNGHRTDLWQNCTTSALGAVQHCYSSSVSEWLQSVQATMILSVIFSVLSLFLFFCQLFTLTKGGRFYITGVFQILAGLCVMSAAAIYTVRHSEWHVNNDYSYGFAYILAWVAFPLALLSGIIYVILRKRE
Large screens that a line does not name were inactive (follow-up assays come after a bar, where shown). Hits are enriched below; roughly 3.2% of the tested compounds scored in any of these assays. Unless noted, calls come from the whole dose curve; as a rule, active = well fitted curve in the direction sought with a large enough effect; inconclusive = small, poorly fitted or top-dose-only effect, or another doubt; inactive = no such curve, though single readings can be large; an effect the other way counts as inactive or inconclusive.

COc1ccc(NC(=O)Cn2c(=O)n(CCCC(=O)NCc3ccccc3OC)c(=O)c3ccccc32)cc1Cl	pS6 MEF inh inconclusive, PMP22 txn inconclusive
COC(=O)CS(=O)(=O)c1nc2ccccc2nc1N1CCCCC1	pS6 MEF inh inconclusive, S16 viability inconclusive, PMP22 txn 11µM | NLuc sat counter inconclusive | NLuc Km counter inconclusive | FLuc ctr PMP22 inactive | S16 F2sN tox cnf inactive | PMP22 txn cnf 9.9µM | PMP22 HiBiT cnf inconclusive
CCN(c1ccccc1)S(=O)(=O)c1ccc2[nH]cc(C(=O)NC3CCCCC3)c(=O)c2c1	PMP22 txn inconclusive
O=C(COc1ccccc1)N(Cc1cccnc1)c1nc2ccc(F)cc2s1	none
CCCCCS(=O)(=O)c1oc(-c2cccs2)nc1S(=O)(=O)c1ccc(C)cc1	S16 viability inconclusive, PMP22 txn 13µM | NLuc sat counter inactive | NLuc Km counter inactive | FLuc ctr PMP22 inactive | S16 F2sN tox cnf inconclusive | PMP22 txn cnf 17µM | PMP22 HiBiT cnf inactive
CCC1=Nc2cc(C(=O)NCCN(CC)CC)ccc2Sc2ccccc21	pS6 MEF inh inconclusive, PMP22 txn 17µM | NLuc sat counter inactive | NLuc Km counter inactive | FLuc ctr PMP22 inactive | S16 F2sN tox cnf inactive | PMP22 txn cnf inconclusive
COc1ccc(-c2c(C)nn3c(N4CCN(c5cc(Cl)ccc5C)CC4)cc(C)nc23)cc1OC	PMP22 txn 15µM | NLuc sat counter inactive | NLuc Km counter inconclusive | FLuc ctr PMP22 inactive | S16 F2sN tox cnf inactive | PMP22 txn cnf inactive
CC1CCN(S(=O)(=O)c2ccc3ncn(CC(=O)Nc4ccccc4C(F)(F)F)c(=O)c3c2)CC1	PMP22 txn inconclusive (no result: p53null 39C kill, p53null 32C tox) | NLuc sat counter inactive | NLuc Km counter inactive | FLuc ctr PMP22 inactive | S16 F2sN tox cnf inactive | PMP22 txn cnf inactive
COc1ccccc1CNC(=O)c1cccc(NC(=O)N2CCSc3ncccc32)c1	none
C#CC(C)(C)NS(=O)(=O)c1cc(-c2nnc(Nc3ccc(C)cc3)c3ccccc23)ccc1C	S16 viability inconclusive, PMP22 txn inconclusive
CCCNC(=O)c1ccc2c(c1)N=C(CCC)c1ccccc1S2	p53null 39C kill inconclusive, pS6 MEF inh inconclusive, PMP22 txn 11µM | NLuc sat counter inconclusive | NLuc Km counter 9.7µM | FLuc ctr PMP22 inactive | S16 F2sN tox cnf inactive | PMP22 txn cnf 4.1µM
COc1ccccc1CNC(=O)CCCCn1c(=O)c2ccccc2n(Cc2ccccc2F)c1=O	PMP22 txn inconclusive
CCOc1ccc(C2C=C(c3cccc(OC)c3)Nc3nnnn32)cc1 (configuration not stated)	p53null 39C kill inconclusive
COc1ccc(NC(=O)Cn2c(=O)n(CCC(=O)NCc3ccccc3OC)c(=O)c3ccccc32)cc1Cl	PMP22 txn 15µM | NLuc sat counter inactive | NLuc Km counter inactive | FLuc ctr PMP22 inactive | S16 F2sN tox cnf inactive | PMP22 txn cnf 13µM | PMP22 HiBiT cnf inconclusive
COCCCNC(=O)c1ccc(CSc2nc3cccnc3n2Cc2ccc(OC)cc2)cc1	pS6 MEF inh inconclusive, PMP22 txn inconclusive
CCOC(=O)c1oc2c(c1C)-c1nn(Cc3ccc(Cl)cc3)cc1CC2	PMP22 txn inconclusive | NLuc sat counter inconclusive | NLuc Km counter inconclusive | FLuc ctr PMP22 inactive | S16 F2sN tox cnf inactive | PMP22 txn cnf inactive
COc1ccccc1-c1c(C)nn2c(N3CCN(c4ccc(Cl)cc4)CC3)cc(C)nc12	none
O=C(Cn1c(=O)n(Cc2ccccc2)c(=O)c2sc3ccccc3c21)Nc1ccccc1	p53null 32C tox inconclusive, PMP22 txn inconclusive
CCOc1ccc(OCC)c(Nc2nc3ccc(Cl)cc3n3cnnc23)c1	S16 viability inconclusive, PMP22 txn inconclusive
COc1ccc(OC)c(NC(=O)c2c(NCc3sccc3C)sc3c2CCCCC3)c1	PMP22 txn 11µM | NLuc sat counter inconclusive | NLuc Km counter 14µM | FLuc ctr PMP22 inactive | S16 F2sN tox cnf inconclusive | PMP22 txn cnf inactive
O=C(Cn1nc(Cc2cccnc2)c2ccccc2c1=O)Nc1cccc(C(F)(F)F)c1	PMP22 txn inconclusive
CCN(CC)c1cc(C)c2cc(NC(=O)/C=C/c3ccccc3Cl)ccc2n1	p53null 39C kill inconclusive, pS6 MEF inh inconclusive, S16 viability inconclusive, PMP22 txn 12µM | NLuc sat counter inconclusive | NLuc Km counter inactive | FLuc ctr PMP22 inactive | S16 F2sN tox cnf inconclusive | PMP22 txn cnf inconclusive
CCCCOc1cccc(C(=O)N(Cc2ccc(Br)o2)C2CCS(=O)(=O)C2)c1 (configuration not stated)	none
CCOC(=O)C1CCCN(C(=O)C2CCN(c3nnc(C)c4c(C)n(-c5ccccc5)nc34)CC2)C1 (configuration not stated)	none
CC(C)(C)C1CCc2c(sc(NC(=O)CCC(=O)O)c2C(=O)Nc2ccccc2C(F)(F)F)C1 (configuration not stated)	none
COc1ccc(Br)cc1CC1C(=O)Nc2ccccc21 (configuration not stated)	PMP22 txn 14µM | NLuc sat counter inconclusive | NLuc Km counter inconclusive | FLuc ctr PMP22 inactive | S16 F2sN tox cnf inactive | PMP22 txn cnf inconclusive | PMP22 HiBiT cnf inactive
COc1cc(C2C(C(=O)OC(C)C)=C(C)N=C3SCCC(=O)N32)ccc1OCc1ccccc1 (configuration not stated)	PMP22 txn 20µM | NLuc sat counter inactive | NLuc Km counter inactive | FLuc ctr PMP22 inactive | S16 F2sN tox cnf inconclusive | PMP22 txn cnf inactive
COc1ccc(NC(=O)CCCn2c(=O)c3cccn3c3cccnc32)cc1Cl	PMP22 txn 15µM | NLuc sat counter inactive | NLuc Km counter inactive | FLuc ctr PMP22 inactive | S16 F2sN tox cnf inactive | PMP22 txn cnf inactive
CCCSc1oc(-c2cccs2)nc1S(=O)(=O)c1ccc(C)cc1	none
